Screening results: PubChem, The Scripps Research Institute Molecular Screening Center
SMARCA2 act: SMARCA2 function activation, primary screen; 370,000 compounds, 1% hits; activation, % at 9.1 µM; AID 652017; MG213 cells, MMTV-luciferase reporter, dexamethasone, overnight; in the data active = activation above about 7.8%;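 note: 0% = vehicle wells and 100% = reference activator wells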
DAX1 inh-1: DAX1 (NR0B1) inhibition, primary screen; 370,000 compounds, 1.1% hits; AID 652010; HEK293T StAR-luciferase reporter, SF-1/DAX-1 repression relief; inhibition, % at 6.8 µM;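 active = inhibition above the mean over all tested compounds plus 3 SD, cut at about 3.6% in these data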;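 note: 0% = DAX-1 cells with DMSO and 100% = cells lacking DAX-1 with DMSO; higher inhibition means more luminescence from relief of DAX-1 repression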
ssDAF-12 act: activators of S. stercoralis DAF-12 nuclear receptor. HEK293 ssDAF-12/GRIP1 lit1-tk-luc reporter, luminescence; % of 3 µM dafachronic acid response. activation, % at 6.8 µM. 370,000 compounds, 1% hits;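 active = activation above the mean over all tested compounds plus 3 SD, cut at about 0.9% in these data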;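 note: 0% = DMSO-only wells and 100% = 3 µM delta7-dafachronic acid wells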
DAX1 inh-2: inhibits human nuclear receptor DAX1; P51843; HEK293 Gal4-DAX1 luciferase reporter, luminescence; inhibition, % at 6.75 µM; 340,000 compounds, 0.99% hits; AID 504766;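 active = inhibition above the mean over all tested compounds plus 3 SD, cut at about 4.2% in these data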;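 note: 0% = DAX1-transfected cells with DMSO and 100% = empty-vector control cells with DMSO; inhibition shows as a rise in luminescence from relieved DAX1 repression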
Target sequence (P51843 207-470 limits assumed): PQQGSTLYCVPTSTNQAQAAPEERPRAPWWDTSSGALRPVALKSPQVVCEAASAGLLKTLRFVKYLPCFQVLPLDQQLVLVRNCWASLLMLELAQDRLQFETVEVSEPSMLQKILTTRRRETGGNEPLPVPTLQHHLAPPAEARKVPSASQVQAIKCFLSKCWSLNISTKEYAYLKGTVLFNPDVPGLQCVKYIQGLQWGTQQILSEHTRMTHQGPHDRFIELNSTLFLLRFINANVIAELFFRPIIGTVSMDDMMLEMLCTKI
hgDAF-12 ag: activates the H. glycines DAF-12 receptor ligand-binding domain. HEK293 GAL4-hgDAF12 UAS-luciferase reporter, agonist luminescence; normalized to butyrate control. activation, % at 6.8 µM. 370,000 compounds, 1.8% hits. AID 687014;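 active = activation above a cutoff set at the mean of all screened compounds plus 3 SD, cut at about 10% in these data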;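 note: 0% = DMSO wells and 100% = sodium butyrate wells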
hcDAF-12 act: H. contortus DAF-12 activation, primary screen | 370,000 compounds, 1.4% hits | activation, % at 6.8 µM | HEK293 hcDAF-12 lit1-tk-luc reporter, luminescence; 0% DMSO, 100% Δ7-dafachronic acid;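 active = activation above the mean of all tested compounds plus 3 SD, cut at about 5.5% in these data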;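 note: 100% = response to 3 µM Δ7-dafachronic acid high control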
Active calls of the source: *; · = no result shown. Sampled rows, rich in hits. Any-hit rate of the full collection: about 4.8%.

SMILES	SMARCA2 act	DAX1 inh-1	ssDAF-12 act	DAX1 inh-2	hgDAF-12 ag	hcDAF-12 act
O=C(Nc1ccc(Cl)cn1)c1cccc(OCc2ccccc2)c1	4.4	0.7	-1.1	0.3	2.7	-1.6
O=C1c2ccccc2C(c2nnnn2-c2ccc3c(c2)OCCO3)N1CCc1ccccc1F (stereo not drawn)	1.1	4.4*	-0.7	·	-0.8	-1.1
CCOC(=O)C1CCN(C(=O)c2cc(S(=O)(=O)N3CCCCCC3)ccc2OC)CC1	-1.9	-0.4	-1.1	1.1	0.4	0.7
CCOC(=O)CC[C@H]1CC[C@]2(CCCN(C(=O)c3ccno3)C2)O1	-2.0	-0.3	-0.8	·	-1.5	-1.1
C=CCn1c(COc2ccc(OC)cc2)nnc1SCn1nnc2ccccc2c1=O	-0.1	-0.2	6.3*	2.1	-0.8	-2.4
COc1ccc(C(C(=O)NCc2ccccc2)N(Cc2cccnc2)C(=O)c2snc(C(N)=O)c2N)cc1OC (stereo not drawn)	1.3	-0.1	-1.4	4.3*	-2.8	0.4
CCN(CC)C(=O)c1ccc2c(c1)N(Cc1ccccc1)C(=O)CS2=O (stereo not drawn)	3.8	0.4	-0.9	4.7*	-1.0	-1.5
O=C(N/N=C/c1c[nH]c2ccccc12)c1ccccc1	-1.5	0.3	0.0	6.1*	5.3	2.3
C[C@H]1CCC/C=C/[C@@H]2C[C@H](O)C[C@H]2[C@H](O)[C@H](S(=O)c2ccc(O)cc2)CC(=O)O1 (stereo partly drawn)	-8.0	6.3*	-2.2	-3.1	-8.0	-2.4
Cc1nn(CCC(=O)NNC(=O)Nc2ccc(F)cc2)c(C)c1[N+](=O)[O-]	6.2	0.7	-1.4	·	-0.9	-1.4
O=S(=O)(NC1=NCCCCC1)c1cc(F)ccc1F	-3.8	-0.1	-1.2	4.5*	1.4	-0.8
CC1(C)NC(=O)N(CC(=O)OCC(=O)N2CCN(S(=O)(=O)c3ccccc3)CC2)C1=O	-2.0	1.1	-1.1	0.2	4.4	-0.2
O=C(/C=C/c1ccco1)Nc1cccc(NC(=O)/C=C/c2ccco2)n1	2.1	3.0	-0.8	1.8	11.4*	6.4*
O=C(CN1C(=O)NC2(CCc3ccccc32)C1=O)Nc1cccc(Cl)c1 (stereo not drawn)	-4.8	-0.7	0.1	-1.3	-1.8	-1.0
O=C(NCC(O)c1ccccc1)c1ccccc1 (stereo not drawn)	3.3	2.5	-0.3	4.3*	7.0	2.2
Cc1ccc(-c2cnn3c(N4CCOCC4)cc(C)nc23)cc1	-1.5	0.0	-1.1	7.6*	-0.2	3.9
O=C(Nc1ccc2c(c1)OCCO2)c1cccc2nc3ccccc3nc12	2.6	-1.0	-1.8	0.3	3.3	-1.9
CCSc1nnc(NC(=O)C2CC2c2ccccc2)s1 (stereo not drawn)	-2.1	0.0	-1.5	11.7*	-3.1	-2.5
COc1ccc(/C=C/C(=O)NNC(=O)C(C)Oc2ccccc2F)cc1OC (stereo not drawn)	-2.0	-0.6	-0.9	0.6	-3.4	-1.6
CC(NC1CCN(Cc2ccccc2)CC1)c1ccc(F)cc1 (stereo not drawn)	1.7	-0.8	1.1*	0.0	-1.6	-2.3
CC(C)c1nc(SCC(=O)Nc2c[nH]c(=O)[nH]c2=O)c2cnn(-c3ccccc3)c2n1	1.8	-0.7	-0.1	-0.5	1.3	-0.8
Cc1ccc(C(=O)Cn2nnc3ccccc32)cc1[N+](=O)[O-]	-0.8	0.6	-0.4	6.0*	0.4	1.1
COc1cccc(NC(=O)c2ccccc2Oc2ccccc2)c1	-6.0	-0.2	-1.2	1.3	0.1	-2.0
CCOc1ccccc1NC(=S)N1CCC(NC(=O)C(C)(C)C)CC1	-0.4	-1.0	-0.9	5.0*	2.6	0.5
COc1ccc(S(=O)(=O)N2C[C@H]3CON(C)[C@H]3C[C@H]2c2ccc(-c3cc4ccccc4o3)cc2)cc1	-6.4	-0.5	-0.6	-1.8	-4.8	0.1
SMILES	SMARCA2 act	DAX1 inh-1	ssDAF-12 act	DAX1 inh-2	hgDAF-12 ag	hcDAF-12 act
Cc1ccc(Cl)cc1N(CC(=O)Nc1cccc(N(C)S(C)(=O)=O)c1)S(C)(=O)=O	-1.0	-0.6	1.1*	0.4	2.1	4.0
O=C(O)Cc1nn(Cc2ccc(Cl)cc2)c(=O)c2ccccc12	0.0	-0.6	-1.0	9.0*	4.8	0.3
O=C(c1cccs1)N1CCn2c1nc1ccccc12	5.0	4.3*	-0.6	1.7	6.8	5.2
Cc1c(Nc2ccc(C=O)cc2)c(=O)n(-c2ccccc2)n1C	6.0	-0.8	-1.3	0.0	2.2	1.3
O=C(Cc1ccccc1)NC1CCCc2c1cnn2-c1ccc(F)cc1F (stereo not drawn)	·	·	-2.1	·	0.5	-3.1
O=C(NN=Cc1ccccc1Cl)c1cccc2ccccc12	3.3	-0.3	-0.4	1.7	1.4	0.8
O=C(Nc1ccccc1C(=O)Nc1ccccc1)c1ccccc1Br	-2.5	-0.6	-0.5	0.2	-1.0	-0.3
CCOC(=O)c1cc(-c2ccccc2)n(CCC(=O)O)c1C	-2.8	-0.6	-1.2	4.4*	5.5	-1.8
COc1ccc(-c2nc(CN3CCCCC3c3cccnc3)c(C)o2)c(F)c1 (stereo not drawn)	-4.7	0.3	-1.1	-0.2	11.9*	-0.6
COc1ccc(-c2csc(C(NC(C)=O)c3ccccc3)n2)cc1 (stereo not drawn)	-4.2	0.3	-1.1	·	-1.5	-2.1
O=C(Nc1ccc(Oc2ccccc2)nc1)C1CCCCN1Cc1ccc(O)cc1 (stereo not drawn)	2.4	3.9*	-0.1	1.1	4.9	2.6
COc1ccccc1NC(=O)N(CCN1CCCC1)Cc1cc2cc(C)ccc2[nH]c1=O	1.0	0.6	-0.9	-0.5	2.0	1.7
Cc1cccnc1NC(=O)Nc1ccccc1	2.3	1.1	-0.5	3.6	4.8	1.9
O=C(CCCn1c(=O)oc2ccccc21)N1CCc2ccccc2C1	-2.8	1.0	0.6	0.1	5.4	7.9*
NC(=O)C(=O)N/N=C1\CCc2ccccc21	4.5	0.8	0.0	1.1	3.6	6.0*
Cc1cc(NC(=O)c2ccc3sc([C@@H]4O[C@H](CO)[C@H](O)[C@H](O)[C@H]4O)nc3c2)no1	1.7	0.8	-0.6	·	2.3	1.1
NC1=NC(=O)/C(=C\c2cccnc2)S1	-3.9	0.3	-0.7	-1.4	12.4*	-1.4
CC1CN(C(=O)CCNC(=O)c2ccc(Cl)cc2)CC(C)O1 (stereo not drawn)	-0.7	-1.4	-0.9	0.5	0.5	-1.1
CC(C)C(=O)Nc1ccc2nn(-c3ccc(F)cc3)nc2c1	·	·	·	-0.5	·	·
Cc1ccc(C(=O)c2cc3ccccc3o2)cc1C	0.2	2.1	0.6	2.9	11.1*	4.9
O=c1c2ccccc2oc2cc(NCCCN3CCOCC3)ccc12	5.9	3.0	0.2	2.5	11.7*	3.6
N#CC1=C(N)Oc2cc3ccccc3cc2C1c1cccs1 (stereo not drawn)	4.2	-0.9	-1.1	-0.2	3.7	-0.2
